Laboratory results as given in PubChem BioAssay (NCI).
This is part of a sample that, as a whole, favours compounds with a hit. Of some 83,000 tested, about 20% had one in any assay.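 How to read the values: 0–100, growth inhibition (40 = 60% inhibited); 0, no net growth; -100 to 0, cell death (-40 = 40% of starting cells died; -100 = all dead).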 Unmarked numbers belong to inactive results. The source made the active and inactive calls. The calls were made as follows: active = growth percent below 10; inactive = the rest.

Tested on: HL-60(TB) leukemia
Assay: NCI-60 one-dose screen, 48 h (100 = growth as untreated, 0 = no growth, -100 = all killed)
Conditions: 10 µM unless noted

Row | SMILES | growth
1 | COc1ccccc1OCC(O)CO (configuration not stated) | 74.1%
2 | CC(=O)/C(N=Nc1ccc(S(=O)(=O)c2ccc(N=N/C(C(C)=O)=C(/C)O)cc2)cc1)=C(\C)O | 88.5%
3 | NS(=O)(=O)c1ccc(CCn2c(SCC(=O)c3ccc(Cl)cc3)nc3ccccc3c2=O)cc1 | 95.5%
4 | NC(CCl)=NCC12CC3CC(CC(C3)C1)C2 | -30.2% (active)
5 | COC(=O)Nc1ccc2ccc3c(NC(=O)OC)ccc4ccc1c2c43 (tested in a mixture with another compound) | 33.8%
6 | N=C(N)c1ccc(-c2ccc(-c3ccc4ccccc4c3)s2)s1 | -56.4% (active)
7 | CCNNC(=O)[C@@H]1[C@H](c2cc(OC)c(OC)c(OC)c2)c2cc3c(cc2[C@H](O)[C@H]1CO)OCO3 | -24.1% (active)
8 | CCC(=O)Nc1nnc(Cc2ccc(OC)c(OC)c2)s1 | 53.2%
9 | Nc1cc(-c2ccc(Cl)cc2)nn1-c1nc(-c2ccc(Br)cc2)cs1 | 96.3%
10 | COc1ccc(C2CC(c3cccc(Nc4ccncc4)c3)=NN2c2cc(Cl)cc(Cl)c2)cc1 (configuration not stated) | 4.35% (active)
11 | CC(C)(C)OC(=O)N1CC(Cn2cc(C(F)(F)F)c3c(Cl)ncnc32)C1 | -67.5% (active)
12 | CCCc1cccc(CCC)c1O | 105%
13 | Cc1cc(C(=O)Nc2ncc(Cc3cccc(C(F)(F)F)c3)s2)c2ccccc2n1 | -33.8% (active)
14 | CCCCCCN(CCCCCC)CC(O)c1cccc2ccc(Cl)cc12 (configuration not stated) | 69.5%
15 | CC(C)C[C@H](NC(=O)/C=C/Cn1ccc2ccccc2c1=O)B(O)O | 24.2%
16 | ICCC(c1ccccc1)(c1ccccc1)c1ccccc1 | 43.4%
17 | Cn1cc(-c2nc(-c3cn(C)c4ncccc34)cs2)c2ccccc21 | 28.4%
18 | C=C(CNCCc1ccc(O)cc1)[C@@H]1CC[C@]2(COC3CCCCO3)CC[C@]3(C)[C@H](CC[C@@H]4[C@@]5(C)CCC(NCCO)C(C)(C)[C@@H]5CC[C@]43C)[C@@H]12 (some centres not stated) | -59.5% (active)
19 | O=C1c2ccccc2C(=O)c2c1ccc(C(=O)O)c2[N+](=O)[O-] | 65.1%
20 | CN(c1ccccc1)c1ncnc2c1ncn2C | 105%
21 | O=C(Nc1ccccc1)Nc1ccc(Nc2ncnc3sc4c(c23)CCCC4)cc1 | 97%
22 | O=C(N/N=C/c1ccc(Cl)cc1)c1ccc(C(F)(F)F)nc1Nc1cccc(C(F)(F)F)c1 | -37.2% (active)
